Source: ChEMBL document CHEMBL4513146, “CO-ADD screening of Karazin Kharkiv National University (Ukraine) compounds”
Measured potencies and affinities stand elsewhere.

What follows are compounds tested on Staphylococcus aureus. Conditions: Concentration 32 ug.mL-1;; ASSAY_TEST Inhibition of Bacterial Growth; detection method Absorption (OD600); MEDIA CAMHB; plate type 384well; NBS; CORNING #3640; time 18 hr.

| SMILES | Inhibition [%] |
| --- | --- |
| Cc1ccc(Cl)cc1NC(=O)CSc1nc2ccccc2n2c(C)nnc12 | -8.21 |
| CCC(Sc1nnc2c(=O)n(-c3cccc(OC)c3)ccn12)C(=O)Nc1cc(F)ccc1F (stereo not given) | 3.22 |
| COc1cccc(-c2nc(CSc3nc4ccccc4n4c(C(C)C)nnc34)c(C)o2)c1OC | 5.27 |
| Cn1c(=O)c2sccc2n2c(=O)n(CCOc3ccccc3)nc12 | -2.74 |
| O=S(=O)(c1ccc2nncn2c1)N(Cc1ccc(F)cc1)c1ccc(F)c(F)c1 | -11.56 |
| Cc1cccc(NC(=O)Cn2nc3c4cc(-c5ccc(F)cc5)nn4ccn3c2=O)c1C | -2.18 |
| O=C(CSc1nnc2c(=O)n(-c3ccccc3)ccn12)N1CCN(c2ccc(F)cc2)CC1 | 7.73 |
| Cc1ccc(NC(=O)Cn2nc3c(SCc4ccc(Cl)cc4)nccn3c2=O)c(C)c1 | 10.91 |
| O=C(Cn1nc2ccc(SCc3ccc(Cl)cc3)nn2c1=O)NCc1ccccc1 | 7.82 |
| Cc1ccc(-c2ccc3nnc(CCC(=O)NCc4cccc(Br)c4)n3n2)cc1C | 4.83 |
